This is an account of results in the supplement of paper PMC11417369.

Whole data set: some 25,000 sequences, median “ln(normalized median fluorescence intensity)” near 7.1, cut for the highest 2% near 10. This is one part of a sample in which the highest values are shown more often than they occur.

In this experiment the test system is PfSIP2 AP2 domain 1 (GST-tagged). Briefly: gcPBM binding intensity (ln(normalized median fluorescence intensity)); higher = stronger DNA binding. Summed up:
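After 1 h on an Agilent 4 × 180k array of primer-extended double-stranded 36-bp intergenic genomic probes and negative controls, bound GST-tagged P. falciparum DNA-binding domains were detected with Alexa488 anti-GST antibody and scanned at 488 nm. The domains had been expressed in E. coli, and binding took place in 1× PBS with 1% milk, 0.2 mg/ml BSA, 0.5% salmon testes DNA and 0.03% Triton X-100. Binding intensity is the highest Masliner-normalised natural-log median intensity across replicate spots of either probe orientation.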
Take “TATTAAAATATGTCAGTTCTTAAAAAGTTGATGAGT [GTGCAC_negctrl_site77]”: the “gcPBM binding intensity (ln)” value was 7.17.

For the sequence “ATGGATTATACGTGCACACATATATACCAATAAATA [CACACA_site4524]”, the “gcPBM binding intensity (ln)” value was 10.5.

“TTAAAAAAGTAATTAACACACAATAATGTAATGCAT [CACACA_site4176]”: the “gcPBM binding intensity (ln)” value came out at 6.72.

Consider “ATTATGCACCAACACACACACACACCCCTAAAAAAT [CACACA_site2568]”, for which the “gcPBM binding intensity (ln)” value was 10.8.

For the sequence “TTTTATGCATGTGAAGTGCAAAATAAAAAATAAAAT [GTGCAC_site9612]”, the “gcPBM binding intensity (ln)” value came to 10.2.

Take “TTAATGTTTGAAAGAGTGCACATAACAAAAAAAAAA [GTGCAC_site9623]”: the “gcPBM binding intensity (ln)” value amounted to 11.1.

Take “AAAAAGAATAAATAAATAAATAAATATATATATATA [GTGCAC_negctrl_site584]”: the “gcPBM binding intensity (ln)” value stood at 9.47.

In the case of “TATGGAATAAATTTATCCATACATCTTATAACATAT [XGTACX_negctrl_site500]”, the “gcPBM binding intensity (ln)” value turned out to be 6.78.

Regarding “TAAATATAACAGAATAATATGTGGATTAATAAATGA [CACACA_negctrl_site438]”, the “gcPBM binding intensity (ln)” value is 6.81.

Consider “TTCATTAAAATTATTACACACAGTTCTTCAACCAAA [CACACA_site3504]”, for which the “gcPBM binding intensity (ln)” value was 6.84.

In the case of “AATCATTTATTGATGGTGCAATATACCATCTAATGA [GTGCAC_site9440]”, the “gcPBM binding intensity (ln)” value was determined as 9.44.

Take “AATATCATTATATAAGTGCATTTTTTAAAAGATAAA [GTGCAC_site9479]”: the “gcPBM binding intensity (ln)” value came out at 9.12.

For “GCATATGATGAGCATATAATCATAAGAAAAAAAAAA [CACACA_negctrl_site701]”, the “gcPBM binding intensity (ln)” value worked out at 6.72.

For “CATACATATACTTTGTGTACATATATATATTATATA [XGTACX_site97]”, the “gcPBM binding intensity (ln)” value is 7.51.

“TAAATATATAAATACACACAAACATACATATATATA [CACACA_site4050]”: the “gcPBM binding intensity (ln)” value was 7.55.

With “AGCAAAACAAAAAAATTAAAATTAACATATAATCAT [GTGCAC_negctrl_site393]”, the “gcPBM binding intensity (ln)” value worked out at 6.7.

For “ATAATTGTTTAAAGGTGTACAATACATATATTTTAA [XGTACX_site3648]”, the “gcPBM binding intensity (ln)” value was found to be 6.91.

On to “TGTACGAGTCGTAGAGTGCAGTCTGGAGAAAAGTAC [GTGCAC_site9683]”, for which the “gcPBM binding intensity (ln)” value was 8.91.

Take “CCAATGTTTTCTTGTGTACACATCATTAAAGAAAAA [CACACA_site5300]”: the “gcPBM binding intensity (ln)” value worked out at 7.96.

With “TACAAATATATATGCACACACATATCTGTATATGTG [CACACA_site5663]”, the “gcPBM binding intensity (ln)” value came out at 7.66.

For the sequence “AAGTATAGTCTTACATATATATATATATATATATAT [GTGCAC_negctrl_site280]”, the “gcPBM binding intensity (ln)” value stood at 9.42.

Consider AATCATATTAGTATGGTGCAACATATATAAATATAT, for which the “gcPBM binding intensity (ln)” value is 10.8.

On to “AAGAACAAATATGAGGTGCAACACAATATATTATTA [GTGCAC_site9965]”, for which the “gcPBM binding intensity (ln)” value came to 10.5.

Regarding “AATCAAAGCCCACATACACACACATATATATATATA [CACACA_site7987]”, the “gcPBM binding intensity (ln)” value worked out at 9.39.

As to “TAAACATAAATATGCACACATATACATATATTCATA [CACACA_site2667]”, the “gcPBM binding intensity (ln)” value was determined as 7.34.

In the case of “ATAATTATATGATGAGTGCACAATAAAAATATCGTT [GTGCAC_site9920]”, the “gcPBM binding intensity (ln)” value was 10.7.

On to “TGAACATTATAGAAAAGTACTTAGTTTTTAAAAAGA [XGTACX_site6864]”, for which the “gcPBM binding intensity (ln)” value amounted to 7.

Take “GTCAAATTTTTGTGCACACATATATAGTTATTATTA [CACACA_site2241]”: the “gcPBM binding intensity (ln)” value is 10.

For the sequence GTGTTGGGAAAAGGCATGCACTTTTTTTTTTTTTTT, the “gcPBM binding intensity (ln)” value stood at 9.34.

With “TATATAACATATGGGACACACATGCAACTGTTATAT [CACACA_site3792]”, the “gcPBM binding intensity (ln)” value is 7.19.

In the case of “TAAAATAAATTGTGCACACATATTTATAAATATGAA [CACACA_site2331]”, the “gcPBM binding intensity (ln)” value amounted to 9.66.

Regarding “AAAAAGAACACAAAAAGTACAAAAATTATAATGATA [XGTACX_site2676]”, the “gcPBM binding intensity (ln)” value was found to be 6.98.

Turning to “TAGCTGTTCAAAAAATGTACATATATAATATATATA [XGTACX_site5842]”, the “gcPBM binding intensity (ln)” value was 7.49.

Turning to “GTTCTAATATATTGCACACGTAAAAATATAGGTAAT [CACACA_site886]”, the “gcPBM binding intensity (ln)” value worked out at 7.42.

Turning to “AATGTACACCCACCCACACACAAACAAATATATATA [CACACA_site5521]”, the “gcPBM binding intensity (ln)” value was 7.62.

In the case of “TAATATATTATAAACACATGCACATTAATAATAACT [TGCATGCA_site708]”, the “gcPBM binding intensity (ln)” value turned out to be 9.16.

Turning to “TTAAAAATGAACATATGTACATATATATATATATAT [XGTACX_site7923]”, the “gcPBM binding intensity (ln)” value was found to be 9.39.

Consider “CTATAATATTAGTGCACACACAAAAATGTACTAAAC [CACACA_site6442]”, for which the “gcPBM binding intensity (ln)” value is 11.3.

Take “TCATTAAAGGAAAAATGTACGTATAAATAAATATAT [XGTACX_site2587]”: the “gcPBM binding intensity (ln)” value stood at 7.07.

Turning to “TTTTTTTTTTTTTTTGTGCACAATTATTTCAATTTT [GTGCAC_site9884]”, the “gcPBM binding intensity (ln)” value was determined as 8.88.

For the sequence “TAATCATTTTAGCTTACACACAAAATTTTGTTATAA [CACACA_site2939]”, the “gcPBM binding intensity (ln)” value is 6.93.

Regarding “CATTTATATAAAGAATGTACACACAGAAATGCACAC [XGTACX_site4718]”, the “gcPBM binding intensity (ln)” value stood at 8.37.

Regarding “AAAAAAAATTTAATTGCACACAGGAAAATATAATTT [CACACA_site3810]”, the “gcPBM binding intensity (ln)” value worked out at 7.01.

Turning to “ATTCCACCTTAAAACTGTACTTTCTCAATCTTTTAT [XGTACX_site796]”, the “gcPBM binding intensity (ln)” value was 7.22.

For the sequence “TCATTGAAAATTGTTGCACACATAATAATTAAATAT [CACACA_site8554]”, the “gcPBM binding intensity (ln)” value came to 7.36.

Turning to ATGAAATATTTATTTGTGCACTTAATTTGTTGGAAA, the “gcPBM binding intensity (ln)” value is 10.4.
